Structures are written as SMILES. Records with an inconclusive call do not appear. The source made the active and inactive calls. Rule for the calls: active = hit-call score of the fitted dose curve at least 0.9, where 1 is the maximum; inconclusive = response in the unintended direction; inactive = score below 0.9.

The target in assay [1] is human Casein Kinase 1-delta (CK1D), CSNK1D (gene 1453) (UniProt P48730). Put plainly: NVS_ENZ_hCK1D: NovaScreen (NVS) Enzymatic Assay for human Casein Kinase 1-delta (CK1D) (AID 2283148). In a few lines:
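Recombinant human CK1-delta, cell-free; fluorescent substrate with electrophoretic mobility-shift separation of product, read 1 h after dosing. Single 25 uM duplicate screen, then concentration-response up to 50 uM; loss of signal vs DMSO.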

Assay [2] concerns the target human Colony Stimulating Factor 1 Receptor (CSF1R), CSF1R (gene 1436) (UniProt P07333). In words: NVS_ENZ_hCSF1R: NovaScreen (NVS) Enzymatic Assay for human Colony Stimulating Factor 1 Receptor (CSF1R) (AID 2283150). The gist of the method:
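Cell-free recombinant human CSF1R kinase with fluorescent substrate, product separated by electrophoretic mobility shift; read 1 h after dosing. Primary screen at 25 uM in duplicate, actives then in concentration-response up to 50 uM, relative to DMSO.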

Assay [3] has as its target human Beta-secretase (BACE), BACE1 (gene 23621) (UniProt P56817). Put plainly: NVS_ENZ_hBACE: NovaScreen (NVS) Enzymatic Assay for human Beta-secretase (BACE) (AID 2283140).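 Note: hits are inhibitors that reduce fluorescent substrate signal versus DMSO.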 The gist of the method: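 Cell-free assay of recombinant Sf9-expressed human BACE with fluorescent substrate, read by fluorescence intensity after 1 h. Primary screen in duplicate at 25 uM; actives then run in concentration series; loss of signal relative to DMSO.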

For assay [4], the target named is human Caspase 4 (CASP4), CASP4 (gene 837) (UniProt P49662). Put plainly: NVS_ENZ_hCASP4: NovaScreen (NVS) Enzymatic Assay for human Caspase 4 (CASP4) (AID 2283143). As to the method: NVS_ENZ_hCASP4 is a biochemical, single-readout assay that uses extracted gene-proteins from E. coli in a cell-free assay. Measurements were taken 2 hours after chemical dosing in a 96-well plate.NVS_ENZ_hCASP4 is one of one assay component(s) measured or calculated from the NVS_ENZ_hCASP4 assay. It is designed to make measurements of enzyme activity, a form of enzyme reporter, as detected with fluorescence intensity signals by Fluorescence technology.Data from the assay component NVS_ENZ_hCASP4 was analyzed into 1 assay endpoint. This assay endpoint, NVS_ENZ_hCASP4, was analyzed in the positive analysis fitting direction relative to DMSO as the negative control and baseline of activity. Using a type of enzyme reporter, loss-of-signal activity can be used to understand changes in the enzymatic activity as they relate to the gene CASP4. Furthermore, this assay endpoint can be referred to as a primary readout, because this assay has produced multiple assay endpoints where this one serves a enzymatic activity function. To generalize the intended target to other relatable targets, this assay endpoint is annotated to the protease intended target family, where the subfamily is cysteine protease.
Binding assays used specific radioligands (tritiated, iodinated) with non-radioactive competitive displacement ligands in agonist or antagonist protocols (as indicated) and various reference compounds and inhibitors to titrate specific binding to receptors and transporters. Most enzyme assays (CYPs, kinases, phosphatases, proteases, HDACs) used recombinant protein and specific substrates (fluorescence mostly, some colorimetric and radioactive) and inhibitors, followed by a biochemical separation of substrate and product. All assays for the biochemical HTS were initially run in duplicate at a single concentration (10 uM for CYP450 assays and 25 uM for all others). Assay-chemical combinations meeting a pre-defined threshold (e.g., 30% inhibition and other criteria defined below) were then run in singleton concentration-response format with maximum concentration of 20 uM for CYPs and 50 uM for all others. Each assay was run with positive and negative controls, and concurrent controls on every plate. The follow-up (secondary) screen tested active chemical-pairs in concentration series, as well as a few additional assays not tested in the primary screen, some selected negative inactives, and several cases re-run in the concentration series for confirmatory purposes.

The target of assay [5] is human AKT serine/threonine Kinase 1 (AKT1), AKT1 (gene 207) (UniProt P31749). Put plainly: NVS_ENZ_hAKT1: NovaScreen (NVS) Enzymatic Assay for human AKT serine/threonine Kinase 1 (AKT1) (AID 2283138). The gist of the method:
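Recombinant human AKT1 with a specific substrate, product separated by electrophoretic mobility shift, read after 1 h. Compounds at 25 uM in duplicate, then concentration-response up to 50 uM for hits; inhibition relative to DMSO.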

The target of assay [6] is CDK2 (gene 1017) (UniProt P24941). Put plainly: NVS_ENZ_hCDK2: NovaScreen (NVS) Enzymatic Assay for human Cyclin-Cependent Kinase 2 (CDK2) (AID 2283144). Here is the method: NVS_ENZ_hCDK2 is a biochemical, single-readout assay that uses extracted gene-proteins in a cell-free assay. Measurements were taken 1 hour after chemical dosing in a 384-well plate.NVS_ENZ_hCDK2 is one of one assay component(s) measured or calculated from the NVS_ENZ_hCDK2 assay. It is designed to make measurements of enzyme activity, a form of enzyme reporter, as detected with fluorescence intensity signals by Fluorescence and electrophoretic mobility shift technology.Data from the assay component NVS_ENZ_hCDK2 was analyzed into 1 assay endpoint. This assay endpoint, NVS_ENZ_hCDK2, was analyzed in the positive analysis fitting direction relative to DMSO as the negative control and baseline of activity. Using a type of enzyme reporter, loss-of-signal activity can be used to understand changes in the enzymatic activity as they relate to the gene CDK2. Furthermore, this assay endpoint can be referred to as a primary readout, because this assay has produced multiple assay endpoints where this one serves a enzymatic activity function. To generalize the intended target to other relatable targets, this assay endpoint is annotated to the kinase intended target family, where the subfamily is serine/threonine kinase. […]

In assay [7] the target is Caspase-3 (Homo sapiens) (UniProt P42574). In words: NVS_ENZ_hCASP3: NovaScreen (NVS) Enzymatic Assay for human Caspase 3 (CASP3) (AID 2283139). The gist of the method: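 Recombinant human caspase-3 from E. coli with a fluorogenic substrate, read by fluorescence 1 h after dosing. Primary screen in duplicate at 25 uM. Actives (for example ≥30% inhibition) rerun as concentration-response up to 50 uM.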

Assay [8] deals with human AKT serine/threonine Kinase 2 (AKT2), AKT2 (gene 208) (UniProt P31751). In words: NVS_ENZ_hAKT2: NovaScreen (NVS) Enzymatic Assay for human AKT serine/threonine Kinase 2 (AKT2) (AID 2283141). In a few lines:
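Cell-free fluorescence/electrophoretic mobility shift readout of recombinant human AKT2 activity, 1 h after chemical dosing. Duplicate primary screen at 25 uM, then singleton concentration-response up to 50 uM; loss of signal versus DMSO baseline.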

The target in assay [9] is human Caspase 8 (CASP8), CASP8 (gene 841) (UniProt Q14790). In words: NVS_ENZ_hCASP8: NovaScreen (NVS) Enzymatic Assay for human Caspase 8 (CASP8) (AID 2283146). The gist of the method:
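E. coli-expressed enzyme was used in a cell-free fluorogenic substrate assay read 1 h after dosing. Loss of signal was scored relative to DMSO, and the primary screen was run in duplicate at 25 uM.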

Assay [10] concerns the target human Dual Specificity Protein Phosphatase 3 (DUSP3), DUSP3 (gene 1845) (UniProt P51452). In words: NVS_ENZ_hDUSP3: NovaScreen (NVS) Enzymatic Assay for human Dual Specificity Protein Phosphatase 3 (DUSP3) (AID 2283152).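 Note: phosphatase activity of recombinant human DUSP3 on a fluorogenic substrate without cells.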 In a few lines:
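Cell-free assay with recombinant human DUSP3 and fluorogenic substrate, read by fluorescence intensity. Primary screen ran duplicate at 25 uM; actives followed up in concentration series; loss of signal versus DMSO scored.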

Sequence of human Caspase 8 (CASP8), CASP8 (gene 841) (Q14790 whole entry, looked up): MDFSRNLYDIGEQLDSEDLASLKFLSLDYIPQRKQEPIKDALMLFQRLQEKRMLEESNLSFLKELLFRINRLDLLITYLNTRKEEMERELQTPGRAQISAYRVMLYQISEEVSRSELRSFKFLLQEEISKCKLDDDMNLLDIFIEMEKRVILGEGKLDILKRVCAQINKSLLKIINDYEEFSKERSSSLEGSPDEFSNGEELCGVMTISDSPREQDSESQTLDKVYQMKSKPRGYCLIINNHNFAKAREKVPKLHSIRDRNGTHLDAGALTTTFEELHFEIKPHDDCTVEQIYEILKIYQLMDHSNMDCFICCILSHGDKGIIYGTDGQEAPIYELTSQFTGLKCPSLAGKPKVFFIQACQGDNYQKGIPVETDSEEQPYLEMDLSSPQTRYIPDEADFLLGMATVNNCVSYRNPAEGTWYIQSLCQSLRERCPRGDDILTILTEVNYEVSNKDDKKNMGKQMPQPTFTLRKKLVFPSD
Sequence of human Colony Stimulating Factor 1 Receptor (CSF1R), CSF1R (gene 1436) (P07333 whole entry, looked up): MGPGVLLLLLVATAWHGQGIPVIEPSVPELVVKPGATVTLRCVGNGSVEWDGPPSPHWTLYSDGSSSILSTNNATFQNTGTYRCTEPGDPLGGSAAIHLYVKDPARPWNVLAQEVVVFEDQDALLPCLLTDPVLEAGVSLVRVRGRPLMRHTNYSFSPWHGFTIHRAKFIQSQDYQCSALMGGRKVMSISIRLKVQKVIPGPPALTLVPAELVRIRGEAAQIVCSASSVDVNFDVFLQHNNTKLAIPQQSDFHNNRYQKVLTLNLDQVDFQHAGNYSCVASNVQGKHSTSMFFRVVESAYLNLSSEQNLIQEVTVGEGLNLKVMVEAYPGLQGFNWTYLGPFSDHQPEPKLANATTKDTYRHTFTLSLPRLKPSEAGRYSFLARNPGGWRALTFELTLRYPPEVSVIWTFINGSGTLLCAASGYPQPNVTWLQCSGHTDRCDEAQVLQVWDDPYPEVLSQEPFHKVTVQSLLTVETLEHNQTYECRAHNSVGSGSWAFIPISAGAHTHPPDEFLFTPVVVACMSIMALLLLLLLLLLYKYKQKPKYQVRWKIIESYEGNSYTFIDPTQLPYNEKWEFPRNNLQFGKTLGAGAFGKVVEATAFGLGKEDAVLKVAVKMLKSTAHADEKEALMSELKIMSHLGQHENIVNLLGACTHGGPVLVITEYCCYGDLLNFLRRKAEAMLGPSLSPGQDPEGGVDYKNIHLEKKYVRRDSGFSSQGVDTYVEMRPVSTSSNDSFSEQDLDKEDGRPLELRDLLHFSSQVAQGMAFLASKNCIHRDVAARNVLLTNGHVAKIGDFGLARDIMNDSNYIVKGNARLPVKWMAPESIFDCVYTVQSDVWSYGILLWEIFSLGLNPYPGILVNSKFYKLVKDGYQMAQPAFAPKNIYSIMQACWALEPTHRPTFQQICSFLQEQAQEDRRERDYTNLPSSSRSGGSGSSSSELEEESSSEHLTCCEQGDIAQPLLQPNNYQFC
Sequence of human Caspase 4 (CASP4), CASP4 (gene 837) (P49662 whole entry, looked up): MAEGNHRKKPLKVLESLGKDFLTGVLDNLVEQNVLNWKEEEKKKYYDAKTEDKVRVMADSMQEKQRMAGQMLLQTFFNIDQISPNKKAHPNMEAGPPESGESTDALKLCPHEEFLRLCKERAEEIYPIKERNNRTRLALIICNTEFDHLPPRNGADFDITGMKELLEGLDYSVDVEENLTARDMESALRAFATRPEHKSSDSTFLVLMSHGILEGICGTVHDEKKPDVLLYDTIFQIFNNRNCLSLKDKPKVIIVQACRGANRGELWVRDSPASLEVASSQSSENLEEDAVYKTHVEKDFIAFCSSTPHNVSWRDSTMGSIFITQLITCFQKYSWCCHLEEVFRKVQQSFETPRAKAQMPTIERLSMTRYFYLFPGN
Sequence of human Dual Specificity Protein Phosphatase 3 (DUSP3), DUSP3 (gene 1845) (P51452 whole entry, looked up): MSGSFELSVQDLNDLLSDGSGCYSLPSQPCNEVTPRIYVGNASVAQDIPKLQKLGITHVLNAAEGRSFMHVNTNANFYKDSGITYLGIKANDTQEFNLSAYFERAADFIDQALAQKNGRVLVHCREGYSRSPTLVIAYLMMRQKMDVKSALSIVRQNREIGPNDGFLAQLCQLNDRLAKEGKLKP
Sequence of Caspase-3 (Homo sapiens) (P42574 whole entry, looked up): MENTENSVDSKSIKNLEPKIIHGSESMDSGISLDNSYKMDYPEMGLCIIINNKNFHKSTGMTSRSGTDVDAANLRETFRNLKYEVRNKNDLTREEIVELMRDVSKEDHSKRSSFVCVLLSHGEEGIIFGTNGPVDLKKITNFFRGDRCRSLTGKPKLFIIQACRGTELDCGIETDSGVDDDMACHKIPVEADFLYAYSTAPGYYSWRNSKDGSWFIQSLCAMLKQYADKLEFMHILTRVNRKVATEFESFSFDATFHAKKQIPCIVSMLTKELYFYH
Sequence of human AKT serine/threonine Kinase 1 (AKT1), AKT1 (gene 207) (P31749 whole entry, looked up): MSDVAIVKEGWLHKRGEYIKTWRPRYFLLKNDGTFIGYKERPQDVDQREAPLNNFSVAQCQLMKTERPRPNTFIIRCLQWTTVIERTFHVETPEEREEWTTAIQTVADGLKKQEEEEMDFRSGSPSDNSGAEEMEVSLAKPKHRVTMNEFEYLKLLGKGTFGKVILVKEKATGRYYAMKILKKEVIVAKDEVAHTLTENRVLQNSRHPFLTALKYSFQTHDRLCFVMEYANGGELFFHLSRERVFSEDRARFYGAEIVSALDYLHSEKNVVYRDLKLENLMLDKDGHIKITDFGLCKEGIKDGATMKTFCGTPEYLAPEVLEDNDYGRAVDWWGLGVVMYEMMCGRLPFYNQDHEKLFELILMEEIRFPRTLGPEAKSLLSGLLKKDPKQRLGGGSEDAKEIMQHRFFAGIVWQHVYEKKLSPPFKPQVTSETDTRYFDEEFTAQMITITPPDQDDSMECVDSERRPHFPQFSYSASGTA
Sequence of human Casein Kinase 1-delta (CK1D), CSNK1D (gene 1453) (P48730 whole entry, looked up): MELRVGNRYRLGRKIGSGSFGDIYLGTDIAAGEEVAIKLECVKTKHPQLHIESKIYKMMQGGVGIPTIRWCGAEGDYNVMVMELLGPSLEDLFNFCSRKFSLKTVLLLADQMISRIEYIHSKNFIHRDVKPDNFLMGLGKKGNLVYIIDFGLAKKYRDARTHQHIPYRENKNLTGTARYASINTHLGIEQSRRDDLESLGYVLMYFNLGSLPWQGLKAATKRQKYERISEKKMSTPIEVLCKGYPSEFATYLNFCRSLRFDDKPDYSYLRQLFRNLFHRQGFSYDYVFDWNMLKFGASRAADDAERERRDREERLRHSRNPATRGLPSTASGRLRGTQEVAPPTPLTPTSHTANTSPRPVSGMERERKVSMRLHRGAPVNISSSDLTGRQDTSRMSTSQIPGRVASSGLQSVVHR
Sequence of human Beta-secretase (BACE), BACE1 (gene 23621) (P56817 whole entry, looked up): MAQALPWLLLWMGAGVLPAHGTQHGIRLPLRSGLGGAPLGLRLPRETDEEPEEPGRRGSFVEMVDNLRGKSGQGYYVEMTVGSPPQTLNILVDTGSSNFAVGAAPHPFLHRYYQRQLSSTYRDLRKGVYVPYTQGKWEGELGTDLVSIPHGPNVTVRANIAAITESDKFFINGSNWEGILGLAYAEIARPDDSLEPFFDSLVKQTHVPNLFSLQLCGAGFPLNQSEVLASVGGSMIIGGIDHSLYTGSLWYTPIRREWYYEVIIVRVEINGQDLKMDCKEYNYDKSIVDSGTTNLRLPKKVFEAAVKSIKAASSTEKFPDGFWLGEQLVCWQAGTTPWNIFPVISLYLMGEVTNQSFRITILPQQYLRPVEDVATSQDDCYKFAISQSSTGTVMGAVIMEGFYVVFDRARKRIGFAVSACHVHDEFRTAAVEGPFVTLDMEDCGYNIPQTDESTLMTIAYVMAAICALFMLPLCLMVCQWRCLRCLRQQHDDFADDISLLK
Sequence of human AKT serine/threonine Kinase 2 (AKT2), AKT2 (gene 208) (P31751 whole entry, looked up): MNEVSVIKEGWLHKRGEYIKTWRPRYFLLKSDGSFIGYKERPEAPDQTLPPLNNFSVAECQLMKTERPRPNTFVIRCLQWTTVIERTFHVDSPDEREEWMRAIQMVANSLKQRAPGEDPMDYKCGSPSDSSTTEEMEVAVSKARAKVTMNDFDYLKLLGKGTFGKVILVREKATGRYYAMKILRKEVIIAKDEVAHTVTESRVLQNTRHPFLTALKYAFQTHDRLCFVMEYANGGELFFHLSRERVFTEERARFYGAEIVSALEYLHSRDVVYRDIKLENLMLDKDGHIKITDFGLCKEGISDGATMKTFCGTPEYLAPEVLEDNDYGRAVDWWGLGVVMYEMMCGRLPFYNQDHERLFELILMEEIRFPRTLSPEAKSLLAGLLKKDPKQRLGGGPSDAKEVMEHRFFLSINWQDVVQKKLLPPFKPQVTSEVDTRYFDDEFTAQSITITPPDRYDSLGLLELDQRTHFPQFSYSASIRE

With `C=CCCCCCCCCCCCC`, the result in assay [1] was inactive.

With `CN(C)C(=O)NC1(c2ccccc2)CCN(CCC[C@]2(c3ccc(Cl)c(Cl)c3)CCCN(C(=O)c3ccccc3)C2)CC1`, the molecule was classed as inactive in assay [1] and in [2].

Turning to `Nc1nc(Cl)nc2c1ncn2[C@H]1C[C@H](O)[C@@H](CO)O1`, in assay [2], the molecule was classed as inactive.

Take `CCc1cc(C2=C(C(=O)O)N(c3ccccc3C(F)(F)F)S(=O)(=O)c3ccccc32)cc2c1OCO2`: the half-maximal activity concentration (AC50) (usually the midpoint of the concentration-response curve, whichever way the signal moves) in [3] is 6.05 µM (active). In addition, in assay [4], the result was inactive.

Consider `COc1ccc(OC(F)(F)F)cc1CN[C@H]1CCCN[C@H]1c1ccccc1`, for which the outcome in assay [5], in assay [6], in [1] and in assay [2] was inactive.

`Cc1ccc(-c2cc(C(F)(F)F)nn2-c2ccc(S(N)(=O)=O)cc2)cc1`: in assay [4], the outcome was inactive.

Regarding `O=C1c2c(O)cccc2Cc2cccc(O)c21`, in assay [5], the molecule was classed as inactive. The AC50 in assay [7] was 13.1 µM (active); in assay [3], 1.22 µM (active); in assay [8], 16 µM (active); in assay [4] it was 4.5 µM (active); in [9], 7.92 µM (active).

Turning to `Cc1cc(SC2=C(O)C[C@@](CCc3ccc(N)cc3)(C(C)C)OC2=O)c(C(C)(C)C)cc1CO`, the molecule was called inactive in [3].

`O=C(O)c1[nH]n(-c2ccc(S(=O)(=O)O)cc2)c(=O)c1N=Nc1ccc(S(=O)(=O)O)cc1`: the outcome in assay [4] was inactive. Further, in [9], the half-maximal activity concentration (AC50) is 7.11 µM (active).

Turning to `Cc1c(C)c2c(c(C)c1O)CCC(C)(COc1ccc(CC3SC(=O)NC3=O)cc1)O2` (stereo not drawn), in assay [10], the molecule was called inactive.

Regarding `CCCC(=O)O`, in assay [5], the outcome was inactive.

As for `O=C(Oc1ccccc1)c1cccc(C(=O)Oc2ccccc2)c1`, the result in assay [6] and in assay [1] was inactive.

In the case of `CN(C)C(=O)NC1(c2ccccc2)CCN(CC[C@@]2(c3ccc(F)c(F)c3)CN(C(=O)c3ccccc3)CCO2)CC1`, the molecule was called inactive in [5] and in assay [7].

For the molecule `O=C(O)CC(O)(CC(=O)O)C(=O)O`, in [2], the molecule was classed as inactive.

Turning to `CCN(CC)CCOc1ccc(C(=C(Cl)c2ccccc2)c2ccccc2)cc1`, in [3], the concentration at half-maximal activity (AC50) is 14.7 µM (active).

For `CCc1nc(N)nc(N)c1-c1ccc(Cl)cc1`, the molecule was called inactive in [3].

On to `CC(C)COC(=O)CCCCC(=O)OCC(C)C`, for which the AC50 in [3] was 36.1 µM (active).

In the case of `CCCCCCCC(=O)OC`, the molecule was classed as inactive in [7].

On to `CC(=O)OC1CC(C)OC(C)O1` (stereo not drawn), for which the outcome in assay [7] was inactive.

For the molecule `COC(=O)[C@H]1[C@H]2C[C@@H]3c4[nH]c5cc(OC)ccc5c4CCN3C[C@H]2C[C@@H](OC(=O)c2cc(OC)c(OC)c(OC)c2)[C@@H]1OC`, the AC50 in assay [10] was 24.6 µM (active).

As for `CCCCCCCCCCCCCCOS(=O)(=O)O`, the AC50 in assay [5] is 14.2 µM (active); in assay [3], 1.77 µM (active); in assay [8], 13.3 µM (active); in assay [2], 9.44 µM (active); in assay [10], 8.15 µM (active).

`O=C(N[C@@H](c1ccccc1)[C@@H]1CCCCN1)c1cccc(C(F)(F)F)c1Cl`: the call in assay [1] and in assay [2] was inactive.

For the molecule `CC(C)c1cccc(C(C)C)c1`, the outcome in assay [9] was inactive.

In the case of `CC(C)(C)c1ccccc1`, the result in assay [3] was inactive.

With `CC(N)=O`, in assay [1], the molecule was classed as inactive.

With `S=c1[nH]c2ccccc2s1`, the result in [5] and in [4] was inactive.

Turning to `CN(C)CCCN1c2ccccc2Sc2ccc(Cl)cc21`, in assay [3], the molecule was classed as inactive. The concentration at half-maximal activity (AC50) in assay [10] was 10.7 µM (active).

On to `O=C1CCCCC1`, for which the outcome in [7] was inactive.

Values taken from PubChem BioAssay (EPA / NIEHS).
